# High-throughput results deposited in PubChem BioAssay by National Center for Advancing Translational Sciences (NCATS).
# Rows were chosen to be rich in hits. Some 3.8% of all compounds tested hit in one or more screens of this group.
# PLK1 PBD inh: blocks phosphopeptide binding to human PLK1 polo-box domain | Plk1 PBD binding of FITC phosphopeptide, fluorescence polarization | Potency, µM, actives largely listed as inhibitors | 360,000 tested, 2.8% active | AID 720504; also: series mostly up to about 57 µM; nearly all actives have a fitted effect of over 65% in size
# KCNH2 WT inh: KCNH2 (human, wildtype) channel inhibition | AID 720551 | activity change, % at 1.84 µM | U2OS, BacMam KCNH2, thallium flux FluxOr; stronger effect = lower value | 340,000 tested, 0.37% active | Q12809;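 active = maximum activity change below -70%; inconclusive = maximum activity change between -70% and -50%; inactive = maximum activity change above -50%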
#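 U2OS cells transduced with wild-type KCNH2 virus are loaded with FluxOr dye for 45 min, and thallium flux is measured in kinetic reads before and after stimulation buffer. Rate constants are normalized to DMSO controls.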
# MBNL1 CUG block: MBNL1-poly(CUG) RNA binding inhibition; TR-FRET MBNL1-His/biotin-(CUG)12 binding, 665/545 ratio; 280,000 tested, 0.036% active; Potency, µM (doses to about 57.5 µM), usual class: inhibitors; AID 2675; Q9NR56; active = well fitted inhibition curve with a large enough effect in the signal ratio, with a control signal flat, not every such curve was filed as active; inconclusive = small, poorly fitted or top-dose-only effect, or effect the other way, or a change in a side signal; inactive = no such curve, though single readings can be large or run the other way; the % refers to the signal ratio
#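 Compounds (final 92 nM to 58 uM) are added to His-tagged MBNL1 and biotin-(CUG)12, then terbium anti-His antibody and streptavidin-XL665 (5 nM final). After 60 min at room temperature, the 665/545 nm ratio is read.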
# KCNH2 3.1 inh: inhibitors of human KCNH2 3.1 potassium channel isoform. U2OS KCNH2 3.1, thallium flux FluxOr; stronger effect = lower value. activity change, % (tested at about 1.8 µM). 340,000 tested, 0.95% active;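 active = maximum activity change below -70%; inconclusive = maximum activity change from -70% to -50%; inactive = maximum activity change above -50%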;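 also: thallium influx rate constant from kinetic fluorescence after stimulation buffer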
#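 Kinetic fluorescence (2 min after stimulation buffer) measures Tl+ influx through KCNH2 3.1 expressed by viral transduction in U2OS cells; the rate constant is normalized against DMSO controls serving as positive and negative references.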
# CBFb RUNX1 block: CBF-beta/RUNX1 interaction disruption. Q01196+Q13951. AlphaScreen CBFb-His/RUNX1-biotin binding, biochemical. Potency, µM (series often up to 59.8 µM), usual class: inhibitors. 230,000 tested, under 10 active. AID 1477
#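 CBFb-His/RUNX1-biotin, 30 nM each, preincubated 20 min RT; compound 15 min RT; Ni + streptavidin beads 50 ng each, 90 min RT; AlphaScreen read.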
# VDR inh: blocks the human vitamin D receptor; P11473; VDR-SRC2-3 peptide fluorescence polarization, 2 h; Potency, µM, usual class: inhibitors; 400,000 tested, 0.93% active; AID 504847
#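 FP read-out; VDR + SRC2-3 coactivator peptide; 23 nl compound by pintool; 2 h RT incubation; reagents held at 4 deg C, protected from light.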
# Hits are given with their value; . = inactive; ? = inconclusive; / = no result shown; ! = a repeat was not active; [ ] = another dose, or the depositor's remark. Unless noted, calls follow the shape of the dose curve; as a rule, active = well fitted curve in the direction sought with a large enough effect; inconclusive = small, poorly fitted or top-dose-only effect, or another doubt; inactive = no such curve, though single readings can be large; an effect the other way counts as inactive or inconclusive.
SMILES,PLK1 PBD inh,KCNH2 WT inh,MBNL1 CUG block,KCNH2 3.1 inh,CBFb RUNX1 block,VDR inh
Cc1nn(C)c2c1c(-c1ccccc1)cc(=O)n2Cc1ccccc1Cl,/,/,/,/,/,.
Clc1ccccc1-c1nc(Nc2ccncc2)c2ccccc2n1,/,/,/,/,/,35µM
Cc1cccc(NC(=O)NNS(=O)(=O)c2ccc(F)cc2)c1,.,.,.,.,.,.
Cc1cc(/C=C2\NC(=S)N(C)C2=O)ccc1N1CCCC1,.,-80,?,/,.,.
O=C(CCn1cnc2onc(-c3ccc(F)cc3)c2c1=O)N1CCN(c2ccccc2)CC1,/,/,/,/,/,.
NC(=O)Cn1nnc(-c2ccc(CN3CCCCC3)cc2)n1,.,.,.,-82,.,.
Cc1cccc(-c2cc3nc(C)cc(N4CC(C)CC(C)C4)n3n2)c1 (centres undefined),.,.,.,-120.0,.,.
CCc1ccc(C(=O)COC(=O)C(Cc2c[nH]c3ccccc23)NC(=O)c2ccc(Br)cc2)cc1 (centres undefined),/,/,/,/,/,.
Cc1ccc(Cn2c(=O)n(CCc3ccccc3)c(=O)c3c(C)c(C)sc32)cc1,/,/,/,/,/,.
CC(C)NC(=O)C12CC3CC(C1)CC(C(=O)NC(C)C)(C3)C2,.,.,.,-88,.,.
Cc1sc2nc(Cc3ccccc3)[nH]c(=O)c2c1-c1ccccc1,.,.,.,.,.,.
CN1CCC(=O)N(C(CSc2ccc(Br)cc2)c2ccccc2)CC1 (centres undefined),/,/,/,/,.,.
Cc1cc(OCCCCCN2CCCC2)ccc1Cl,.,.,.,-86,.,.
O=C(CCS(=O)(=O)c1cc(Br)cc2c1N(C(=O)C1CC1)CC2)N1CCN(c2cccc(Cl)c2)CC1,/,/,/,/,/,.
Cc1cccc(S(=O)(=O)C(C#N)c2nc3ccccc3nc2N2CCCC2)c1 (centres undefined),30µM!,.,.,.,.,.
CC(=O)N1c2ccc(S(=O)(=O)N3CCC(C(=O)Nc4cccc(C)c4C)CC3)cc2CC1C (centres undefined),23.8µM,.,.,.,/,.
COc1ccc(C)cc1NC(=O)N1CCCn2nc(C)cc21,/,/,/,/,/,.
COc1ccc(C2/C=C\CN(S(=O)(=O)c3ccc(C)cc3)C(C)C(=O)N2Cc2ccc(F)cc2)cc1 (centres undefined),/,/,/,/,.,.
Cn1cc(CNCc2ccc(-n3cccn3)cc2)c(-c2ccccc2F)n1,.,.,.,.,.,.
CCCn1c(CCC(=O)O)ccc1-c1ccccc1,12µM,.,.,.,.,?
Cc1nc(SCC(=O)Nc2ccccc2F)[nH]c(=O)c1Cc1ccccc1,/,/,/,/,/,.
C=C1CCC(O)C/C1=C/C=C1\CCC[C@]2(C)[C@@H]([C@H](C)/C=C/[C@H](C)C(C)C)CC[C@@H]12 (some centres undefined),/,/,/,/,/,50µM
CCOC(=O)N1CCN(C(=O)COC(=O)c2ccc([N+](=O)[O-])cc2Cl)CC1,.,.,/,.,/,.
Cc1ccc(-n2ncc(C(=O)N3CCN(C4CCCCC4)CC3)c2C2CCN(C(=O)OC(C)(C)C)CC2)cc1C,/,/,/,/,/,.
Oc1c(Cl)ccc(Cl)c1Cl,/,/,/,/,.,/
SMILES,PLK1 PBD inh,KCNH2 WT inh,MBNL1 CUG block,KCNH2 3.1 inh,CBFb RUNX1 block,VDR inh
CCOc1ccc(C(=O)Nc2cc(C)ccn2)cc1,3µM,.,?,.,.,35µM
O=C(O)CSc1sc(=S)sc1SCC(=O)O,27µM,.,?,.,.,.
CCOc1ccccc1C(=O)Nc1cc(-c2ccc(C)cc2)no1,/,/,/,/,/,.
CCc1ccccc1NC(=O)Cc1ccc(-n2cccc2)cc1,7.52µM,.,.,.,.,?
COc1cccc(CN(CC(=O)NC2CCCC2)C(=O)c2csnn2)c1,.,.,.,.,/,.
Cc1cc(C)c(S(=O)(=O)Nc2ccc(O)cc2)cc1C,.,.,.,.,.,.
CCc1nn2c(-c3ccco3)ccnc2c1-c1ccc(F)cc1,/,/,/,/,/,.
COc1cccc(/C=C/c2ccccn2)c1O,26.7µM,.,?,.,.,.
O=C(O)c1ccc(CN(Cc2ccccc2)S(=O)(=O)c2ccc(Cl)cc2)cc1,23.8µM,.,.,.,/,?
CC(=O)N1CC=C2C(C#N)=C(N)C(C#N)(C#N)C(CCc3ccccc3)C2C1 (centres undefined),26.7µM,.,.,.,.,?
O=S(=O)(NN1CCOCC1)c1cc(Cl)cc(Cl)c1O,15µM,.,.,/,/,?
CCOC(=O)CSC1=C(C#N)C(=O)NC2(CCCCC2)S1,?,.,.,.,.,79µM
Cc1ccc2sc(C)[n+](CCC(C)S(=O)(=O)[O-])c2c1 (centres undefined),.,.,/,.,.,?
COc1ccc(C(=O)N/C(=C/c2cccnc2)C(=O)Nc2cccc(C(C)=O)c2)cc1OC,30µM,.,.,.,/,.
COc1ccc(NC(=S)NNc2ccc(S(=O)(=O)Nc3ccccc3C(=O)O)cc2[N+](=O)[O-])cc1,8.4µM,.,?,.,/,.
CCN(CC)c1ccc(/C=C(\C#N)c2ccccn2)cc1,.,.,?,.,.,.
Cc1c(C(=O)NCc2cccs2)oc2ccccc12,.,.,.,-79,?,.
O=C(CSc1nnc(-c2ccccc2)o1)Nc1ccccc1F,21.2µM,.,.,.,.,?
O=C(Cn1ncc2c([nH]c3ccccc32)c1=O)N1CCN(c2ccc(F)cc2)CC1,?,.,.,.,/,.
CN(C)C(=O)CSc1cccc2cccnc12,11.9µM,.,.,.,?,.
O=C(NCCc1ccccc1)C(=O)N/N=C/c1ccc2c(c1)OCO2,.,.,.,.,.,.
CCCN(CCC)CC(C)(C)NS(=O)(=O)c1ccc(Cl)cc1,.,.,.,-140.0,.,.
COCCCn1c(SCC(=O)NC2CCCC2)nnc1-c1ccncc1,.,.,.,.,/,?
O=C(CCN1CCN(C/C=C/c2ccccc2)CC1)Nc1ccccc1,.,.,.,-80.3,.,.
CC1CCN(S(=O)(=O)c2ccc3c(c2)N(C)C(=O)CC(=O)N3C)CC1,13.4µM,.,.,.,/,.
CCCCc1nc2c(c3c1C[C@H](C)OC3)CN(C(=O)Nc1ccc(OC)cc1)CC2,/,/,/,/,.[13.1 µM],/
CCOC(=O)c1c(NC(=O)c2cc(-c3cccc(Cl)c3)on2)sc(C)c1C,/,/,/,/,/,.
O=C1NC(=Nc2ccccc2Cl)S/C1=C\c1cccc([N+](=O)[O-])c1O,26.7µM,.,?,.,/,79.4µM
Cc1cc(OCCn2c(CCNC(=O)C3CCCCC3)nc3ccccc32)ccc1Cl,/,/,/,/,/,.
NC(=O)c1c(NC(=O)CN2CCCC2)sc2c1CCCC2,2.99µM,.,.,.,.,?
